This is a sample that favours compounds with a hit; in the whole collection about 8% have one here.
Lassa entry inh: qHTS for Inhibitors of binding or entry into cells for Lassa Virus. AID 540256, 2011. Potency, µM (highest dose often 37.9 µM), for inactives: top-dose activity change, negative = inhibition, usual class: inhibitors. 300,000 tested, 1.2% active. Lassa virus pseudotype entry inhibition, cell reporter; calls by dose curve; tested in HEK293 cells; also: potency is read from the fitted curve at half-maximal effect; % is scaled to controls: 0 for no effect and ±100 for the full control effect; nearly all actives have a fitted effect of over 50% in size
HCV inhibitor: qHTS Assay for Inhibitors of Hepatitis C Virus (HCV). Huh7.5.1 HCVcc-Cre infection, luciferase reporter, 44 h. Potency, µM (titrated, usually from 41.8 µM), inactives show at the top dose activity change, negative = inhibition, most hits filed as inhibitors. 340,000 tested, 3.4% active; active = well fitted inhibition curve with a large enough effect; inconclusive = small, poorly fitted or top-dose-only effect, or another doubt; inactive = no such curve, though single readings can be large or run the other way; also: potency is read from the fitted curve at half-maximal effect; % is scaled to controls: 0 for no effect and ±100 for the full control effect
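Reporter virus HCVcc-Cre (~0.5 moi) infects cells exposed to compound; seeding density 1,000 cells/well with 4 h settling beforehand. Luminescence, 15 sec read, taken 44 h post-infection following a 15 min RT substrate incubation.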
MARV entry inh: qHTS for inhibitors of binding or entry into cells for Marburg Virus; Marburg virus pseudotyped entry inhibition, cell reporter; Potency, µM (top dose mostly 37.8 µM), for inactives: at the highest dose activity change, negative = inhibition, usual class: inhibitors; 300,000 tested, 1.8% active; calls by dose curve; tested in HEK293 cells; also: potency is read from the fitted curve at half-maximal effect; % is scaled to controls: 0 for no effect and ±100 for the full control effect
SARS PLpro yeast: qHTS of Yeast-based Assay for SARS-CoV PLP; S. cerevisiae expressing SARS-CoV PLpro, growth rescue; Potency, µM (highest dose often 32.9 µM), for inactives: at the top dose activity, positive = growth rescue, usual class: activators; 330,000 tested, 0.19% active; calls by dose curve; also: potency is read from the fitted curve at half-maximal effect; 0% is about no effect; nearly all actives have a fitted effect of over 55% in size
FMDV inh: High Throughput Screening for Foot and Mouth Disease Virus Antivirals | FMDV antiviral cell-based qHTS | AID 1159524, 2015 | 410,000 tested, 1.2% active | Potency, µM (top dose mostly 57.9 µM), for the others: top-dose activity change, negative = inhibition, usual class: inhibitors; calls by dose curve; tested in HEK293T cells; also: read-out not given here; potency is read from the fitted curve at half-maximal effect; % is scaled to controls: 0 for no effect and ±100 for the full control effect; nearly all actives have a fitted effect of over 45% in size
HCMV inh: qHTS Assay for inhibitors of the human cytomegalovirus (HCMV) | activity change, negative = inhibition, % at 57.5 µM | 410,000 tested, 4.5% active | HFF cells, HCMV-luciferase reporter, 72 h; active compounds read low; in the data active = activity change below about -60%; inconclusive = no clear call, values can overlap the other calls; inactive = above about -39%; also: % is scaled to controls: 0 for no effect and ±100 for the full control effect
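After 16 h attachment at 37C, HFF cells received test compound and HCMV-luciferase (1 PFU/cell); reporter luminescence read 72 h later, data normalized against buffer-only and known inhibitor Salinomycin.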
The depositor's hits bear a star; ! = not confirmed by another sample; [ ] = remark or other dose.

Screening O=C(O)c1ccc(CNCc2ccccc2Cl)s1 returned Lassa entry inh inconclusive, MARV entry inh 2%[46.1 µM], FMDV inh 24% and HCMV inh -13.
CCC(C)n1c(=O)c2sccc2n2c(CCCC(=O)Nc3ccc(F)cc3)nnc12 (centres undefined) was read as Lassa entry inh -10%[46.1 µM], FMDV inh -1% and HCMV inh -65*.
Screening CCOc1ccccc1Nc1cc(C)nc2ccc(C)cc12 returned Lassa entry inh inconclusive, HCV inhibitor 6.3µM*, MARV entry inh inconclusive, FMDV inh inconclusive and HCMV inh inconclusive.
Screening Cc1nc2nc(NC(=O)C(C)(C)C)[nH]n2c(=O)c1Cc1ccccc1 returned Lassa entry inh 14%[46.1 µM], MARV entry inh 9%[46.1 µM], FMDV inh -8% and HCMV inh 15.
`CCOC(=O)c1ccccc1OCc1cc(/C=N/n2cnnc2)ccc1OC` gave Lassa entry inh -20%, HCV inhibitor -10%, MARV entry inh 0.1µM*, SARS PLpro yeast inconclusive, FMDV inh inconclusive and HCMV inh -7.
COc1ccccc1NC(=O)Cn1c(=O)n(CC(=O)NCc2ccccc2Cl)c(=O)c2sccc21 was read as Lassa entry inh 18%[46.1 µM], MARV entry inh inconclusive, FMDV inh 2% and HCMV inh 21.
Oc1ccc(CNCc2ccc3c(c2)OCO3)c2cccnc12 was read as SARS PLpro yeast 4%.
CCc1ccc2nc(N3CCC(C(=O)N4CCC5(CC4)OCCO5)CC3)sc2c1 was read as Lassa entry inh -26%[46.1 µM], HCV inhibitor 11µM*, MARV entry inh -26%[46.1 µM], SARS PLpro yeast -5%, FMDV inh -11% and HCMV inh inconclusive.
`COc1ccc(-n2ccnc2SCC(=O)Nc2ccccc2)cc1` gave Lassa entry inh -2%, HCV inhibitor -4%, MARV entry inh 16%, SARS PLpro yeast 5%, FMDV inh inconclusive and HCMV inh -29.
`CCOc1ccc(-c2nc(CSCC(=O)NC3CC3)c(C)o2)cc1` gave HCV inhibitor -26%, SARS PLpro yeast -5%, FMDV inh 19% and HCMV inh inconclusive.
CC(=O)Nc1ccc(N2N=C(C)C(N=Nc3ccccc3)C2=O)cc1 (centres undefined) was read as Lassa entry inh 22%, HCV inhibitor -2%, MARV entry inh 21%, SARS PLpro yeast 6%, FMDV inh 16% and HCMV inh -101*.
`O=C(Cc1ccc(Br)cc1)Nc1cccc(-c2cn3c(n2)SCC3)c1` gave Lassa entry inh inconclusive, HCV inhibitor inconclusive, MARV entry inh inconclusive, SARS PLpro yeast -2%, FMDV inh inconclusive and HCMV inh -71*.
Screening Cc1cc(C)c(C(=O)/C=C/c2ccco2)c(=O)[nH]1 returned Lassa entry inh -7%, HCV inhibitor -5%, MARV entry inh 2%[46.1 µM], SARS PLpro yeast 1%, FMDV inh 27% and HCMV inh 23.
O=C(O)CSCc1nc2ccccc2[nH]1 was read as HCV inhibitor 24%, SARS PLpro yeast 2%, FMDV inh 1% and HCMV inh -3.
Screening CCOc1ccc(-c2cc3nc(C4CCN(C(=O)OC(C)(C)C)CC4)c(C(=O)Nc4cccc(Cl)c4C)cn3n2)cc1 returned Lassa entry inh -9%[46.1 µM], MARV entry inh inconclusive, FMDV inh -28% and HCMV inh 5.
Screening CCOc1ccccc1NC(=O)CSC1=NN2CCCC(=O)N=C2S1 returned Lassa entry inh -42%[46.1 µM], HCV inhibitor -25%, MARV entry inh inconclusive, SARS PLpro yeast 0%, FMDV inh -13% and HCMV inh -80*.
CO[C@H]1[C@H](NC(=O)c2ccsc2)c2ccccc2C12CCN(Cc1cccc3ncccc13)CC2 was read as FMDV inh -17%.
For COc1ccc(NC(=O)CN(C)C(=O)c2cn(-c3ccccc3)nc2-c2ccc(F)cc2)cc1 the results were HCV inhibitor 11µM*, SARS PLpro yeast 6%, FMDV inh -21% and HCMV inh 11.
For Cc1ncc2c(c1CNS(=O)(=O)N(C)C)CCN(C(=O)/C=C/c1ccccc1Cl)C2 the results were FMDV inh -3%.
`Cc1ccccc1-n1c(C)cc(/C=C(\C#N)C(=O)NCC2CCCO2)c1C` (centres undefined) gave Lassa entry inh 15µM*, HCV inhibitor -17%, MARV entry inh -40%, SARS PLpro yeast 5%, FMDV inh 36% and HCMV inh inconclusive.
`Clc1ccc(-n2nnnc2-c2cnc(-c3ccncc3)nc2-c2cccs2)cc1` gave Lassa entry inh inconclusive, HCV inhibitor 22µM*, MARV entry inh inconclusive, SARS PLpro yeast -25%, FMDV inh -2% and HCMV inh -62*.
For O=C1c2cccc3c([N+](=O)[O-])ccc(c23)C(=O)N1Cc1cccnc1 the results were Lassa entry inh inconclusive, HCV inhibitor inconclusive, MARV entry inh inconclusive, SARS PLpro yeast -24%, FMDV inh -4% and HCMV inh -73*.
Cc1ccccc1CN1CCN(CC(=O)NCCCN2CCN(c3ccc(F)cc3)CC2)C1=O was read as Lassa entry inh -22%, HCV inhibitor 10µM*, MARV entry inh inconclusive, SARS PLpro yeast 5%, FMDV inh -20% and HCMV inh -18.
C/C(Cn1cnc([N+](=O)[O-])n1)=N\NC(=O)c1cccc(F)c1 was read as Lassa entry inh 26%, HCV inhibitor 11µM*, MARV entry inh -10%, SARS PLpro yeast -3%, FMDV inh 39% and HCMV inh 19.
For Cc1ccc(S(=O)(=O)NCc2csc(C)n2)cc1 the results were Lassa entry inh 1%[46.1 µM], HCV inhibitor 21%, MARV entry inh -13%[46.1 µM], SARS PLpro yeast -1%, FMDV inh 2% and HCMV inh inconclusive.
`C=CCSc1nsc(NC(=O)Nc2ccc(F)cc2)n1` gave Lassa entry inh inconclusive, HCV inhibitor 22µM*, MARV entry inh inconclusive, SARS PLpro yeast -23%, FMDV inh -28% and HCMV inh -103*.
`COc1ccccc1/C=C(\NC(=O)c1ccc(OC)c(OC)c1)C(=O)Nc1cccc([N+](=O)[O-])c1` gave Lassa entry inh inconclusive, HCV inhibitor -10%, MARV entry inh 2%, SARS PLpro yeast 4%, FMDV inh -10% and HCMV inh -61*.
`CCN(C(=O)c1cccs1)c1nnc(-c2ccncc2)s1` gave Lassa entry inh -8%, HCV inhibitor 0%, MARV entry inh -19%[46.1 µM], SARS PLpro yeast -1%, FMDV inh 11% and HCMV inh -65*.
For COc1ccccc1C(=O)NCC1CCN(c2ccc(S(=O)(=O)N3CCOCC3)cc2)CC1 the results were Lassa entry inh -6%, HCV inhibitor inconclusive, MARV entry inh -30%, SARS PLpro yeast 1% and HCMV inh -76*.
`Nc1nonc1-n1nnc(C(=O)N/N=C/c2cccc(Cl)c2Cl)c1CN1CCCC1` gave Lassa entry inh 13%[46.1 µM], HCV inhibitor inconclusive, MARV entry inh -3%[46.1 µM], SARS PLpro yeast -2%, FMDV inh -2% and HCMV inh -61*.

Bioassay records deposited in PubChem by National Center for Advancing Translational Sciences (NCATS).
